# Records with an inconclusive call do not appear. The source made the active and inactive calls. The calls were made as follows, unless noted: active = hit-call score of the fitted dose curve at least 0.9, where 1 is the maximum; inconclusive = response in the unintended direction; inactive = score below 0.9.
# How the values were obtained:
# [1] = target: Bile acid receptor (Homo sapiens) (UniProt Q96RI1); assay: ATG_IR1_CIS: Attagene CIS-FACTORIAL HepG2 Assay for human Nuclear Receptor Subfamily 1 Group H Member 4 (NR1H4), IR1 submotif (AID 2282946; active = hit-call score of the fitted dose curve at least 0.9, where 1 is the maximum; inactive = score below 0.9); settings: IR1 reporter transcription, actives raise or lower the signal
# Sequence of Bile acid receptor (Homo sapiens) (Q96RI1 whole entry, looked up): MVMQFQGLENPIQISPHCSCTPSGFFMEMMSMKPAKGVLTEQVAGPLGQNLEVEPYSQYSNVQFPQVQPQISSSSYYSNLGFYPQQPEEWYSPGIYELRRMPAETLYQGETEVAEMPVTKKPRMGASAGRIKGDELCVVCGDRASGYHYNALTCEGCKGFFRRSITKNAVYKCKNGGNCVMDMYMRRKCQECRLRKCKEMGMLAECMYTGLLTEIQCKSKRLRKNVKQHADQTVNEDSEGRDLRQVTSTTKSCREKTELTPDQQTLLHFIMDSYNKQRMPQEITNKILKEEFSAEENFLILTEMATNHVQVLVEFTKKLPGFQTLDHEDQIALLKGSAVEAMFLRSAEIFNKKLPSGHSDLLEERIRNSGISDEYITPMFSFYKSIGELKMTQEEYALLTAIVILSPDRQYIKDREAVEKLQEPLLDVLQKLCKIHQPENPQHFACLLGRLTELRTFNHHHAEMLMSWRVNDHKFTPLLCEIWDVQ
# Procedure, shortened: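 Transient MRTU transfection, HepG2; 24 h dosing; RNA → RT-PCR → 6-FAM primer extension → HpaI digest → capillary electrophoresis fluorescence. Gain/loss of signal fitted relative to DMSO.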
# [2] = target: Oxysterols receptor LXR-alpha (Homo sapiens) (UniProt Q13133); assay: ATG_LXRa_TRANS: Attagene TRANS-FACTORIAL HepG2 Assay for human Liver X Receptor alpha (LXRa) (AID 2282980); settings: HepG2 Attagene TRANS reporter, LXRa transactivation
# Procedure, shortened: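 Chemical-induced reporter mRNA measured by RT-PCR with fluorescent labelling and capillary electrophoresis after 24 h dosing of transiently transfected HepG2 cells expressing exogenous NR-Gal4 chimeras; increases scored against DMSO baseline.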
# [3] = target: Oxysterols receptor LXR-beta (Homo sapiens) (UniProt P55055); assay: ATG_LXRb_TRANS: Attagene TRANS-FACTORIAL HepG2 Assay for human Liver X Receptor beta (LXRb) (AID 2282981); settings: HepG2 Attagene TRANS GAL4-LXRb reporter, mRNA
# Sequence of Oxysterols receptor LXR-beta (Homo sapiens) (P55055 whole entry, looked up, the tested form may be a part): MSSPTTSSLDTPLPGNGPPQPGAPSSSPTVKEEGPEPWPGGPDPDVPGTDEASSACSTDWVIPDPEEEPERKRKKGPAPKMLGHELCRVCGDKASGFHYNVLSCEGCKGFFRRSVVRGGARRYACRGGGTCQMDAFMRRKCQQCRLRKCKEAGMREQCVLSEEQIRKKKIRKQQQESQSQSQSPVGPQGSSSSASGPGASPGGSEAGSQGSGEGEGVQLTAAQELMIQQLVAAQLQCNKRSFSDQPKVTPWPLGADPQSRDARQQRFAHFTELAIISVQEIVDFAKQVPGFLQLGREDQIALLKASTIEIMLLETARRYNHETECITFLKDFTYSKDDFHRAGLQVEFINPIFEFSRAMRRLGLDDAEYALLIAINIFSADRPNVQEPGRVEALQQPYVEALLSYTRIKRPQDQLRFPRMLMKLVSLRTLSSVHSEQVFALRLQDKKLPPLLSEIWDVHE
# Procedure, shortened: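 HepG2 cells transiently transfected with multiple reporter transcription units carrying chimeric NR-Gal4 proteins acting on GAL4-UAS reporters; compound exposure 24 h. Reporter mRNA quantified by RT-PCR, 6-FAM labelling, HpaI digestion and capillary electrophoresis; gain of signal versus DMSO.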
# [4] = target: Nuclear receptor subfamily 4 group A member 2 (Homo sapiens) (UniProt P43354); assay: ATG_NURR1_TRANS: Attagene TRANS-FACTORIAL HepG2 Assay for human Nuclear Receptor Related Protein 1 (NURR1) (AID 2282985); settings: HepG2 Attagene TRANS reporter, mRNA readout
# Sequence of Nuclear receptor subfamily 4 group A member 2 (Homo sapiens) (P43354 whole entry, looked up, the tested form may be a part): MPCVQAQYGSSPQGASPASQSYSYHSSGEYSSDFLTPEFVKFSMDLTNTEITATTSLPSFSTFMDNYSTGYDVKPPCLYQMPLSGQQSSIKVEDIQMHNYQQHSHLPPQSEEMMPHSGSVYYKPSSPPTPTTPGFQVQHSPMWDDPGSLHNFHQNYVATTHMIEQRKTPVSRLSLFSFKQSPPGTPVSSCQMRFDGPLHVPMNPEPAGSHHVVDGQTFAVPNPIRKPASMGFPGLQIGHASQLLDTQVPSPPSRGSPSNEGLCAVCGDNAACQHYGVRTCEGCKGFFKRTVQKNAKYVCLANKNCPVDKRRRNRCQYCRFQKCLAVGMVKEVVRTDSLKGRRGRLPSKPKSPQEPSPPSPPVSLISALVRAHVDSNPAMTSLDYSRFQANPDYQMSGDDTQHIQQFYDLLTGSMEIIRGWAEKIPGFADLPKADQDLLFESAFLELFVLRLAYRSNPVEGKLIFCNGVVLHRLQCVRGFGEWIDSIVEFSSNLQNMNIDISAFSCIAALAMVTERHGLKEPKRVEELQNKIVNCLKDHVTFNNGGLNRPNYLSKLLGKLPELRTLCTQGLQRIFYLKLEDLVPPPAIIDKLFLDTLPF
# Procedure, shortened: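 HepG2 cells transiently transfected with GAL4-UAS reporter units and chimeric NR-Gal4 constructs; chemical exposure 24 h. Reporter mRNA quantified by RT-PCR, fluorescent labelling and capillary electrophoresis; gain of signal fitted relative to DMSO baseline.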
# [5] = target: human Peroxisome Proliferator-activated Receptor alpha (PPARa), PPARA (gene 5465) (UniProt Q07869); assay: ATG_PPARa_TRANS: Attagene TRANS-FACTORIAL HepG2 Assay for human Peroxisome Proliferator-activated Receptor alpha (PPARa) (AID 2283001);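 as to AC50: potency for gain of reporter signal over DMSO so agonist or activator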
# Sequence of human Peroxisome Proliferator-activated Receptor alpha (PPARa), PPARA (gene 5465) (Q07869 whole entry, looked up, the tested form may be a part): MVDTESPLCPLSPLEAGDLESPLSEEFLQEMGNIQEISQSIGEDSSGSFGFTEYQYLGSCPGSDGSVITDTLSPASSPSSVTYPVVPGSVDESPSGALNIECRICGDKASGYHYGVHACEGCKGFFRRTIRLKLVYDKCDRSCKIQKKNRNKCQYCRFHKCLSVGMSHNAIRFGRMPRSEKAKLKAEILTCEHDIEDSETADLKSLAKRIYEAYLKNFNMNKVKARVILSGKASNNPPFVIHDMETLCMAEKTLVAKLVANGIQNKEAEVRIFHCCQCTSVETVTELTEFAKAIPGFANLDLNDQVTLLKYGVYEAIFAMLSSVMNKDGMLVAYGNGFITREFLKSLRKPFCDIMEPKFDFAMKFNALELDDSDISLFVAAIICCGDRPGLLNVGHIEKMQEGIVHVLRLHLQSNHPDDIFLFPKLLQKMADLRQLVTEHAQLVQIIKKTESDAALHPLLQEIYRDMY
# Procedure, shortened: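 HepG2 cells transiently transfected with multiplexed GAL4-UAS reporter units and chimeric NR-Gal4 constructs were dosed for 24 h. Reporter mRNA was measured by RT-PCR with fluorescent labelling and capillary electrophoresis; gain of signal fitted against DMSO.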
# [6] = target: human Peroxisome Proliferator-activated Receptor delta (PPARd), PPARD (gene 5467) (UniProt Q03181); assay: ATG_PPARd_TRANS: Attagene TRANS-FACTORIAL HepG2 Assay for human Peroxisome Proliferator-activated Receptor delta (PPARd) (AID 2283002)
# Sequence of human Peroxisome Proliferator-activated Receptor delta (PPARd), PPARD (gene 5467) (Q03181 whole entry, looked up, the tested form may be a part): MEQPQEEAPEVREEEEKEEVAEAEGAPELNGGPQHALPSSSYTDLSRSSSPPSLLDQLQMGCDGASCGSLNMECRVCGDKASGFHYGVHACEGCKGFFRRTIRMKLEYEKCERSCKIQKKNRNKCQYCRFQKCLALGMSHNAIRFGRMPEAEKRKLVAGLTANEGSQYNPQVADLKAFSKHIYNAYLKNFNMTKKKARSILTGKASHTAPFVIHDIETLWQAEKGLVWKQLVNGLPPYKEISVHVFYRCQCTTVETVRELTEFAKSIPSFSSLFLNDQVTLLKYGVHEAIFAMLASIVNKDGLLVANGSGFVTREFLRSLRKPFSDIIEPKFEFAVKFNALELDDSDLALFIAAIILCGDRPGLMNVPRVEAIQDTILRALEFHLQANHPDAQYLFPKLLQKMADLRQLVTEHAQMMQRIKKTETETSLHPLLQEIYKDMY
# Procedure, shortened: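 Multiplexed trans-activation format: HepG2 liver cells expressing exogenous NR-Gal4 chimeras and GAL4-UAS reporters were exposed for 24 h. Reporter mRNA was detected by RT-PCR with capillary electrophoresis fluorescence; activity fitted as gain of signal relative to DMSO.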
# [7] = target: human RAR-related Orphan Receptor gamma (RORg), RORC (gene 6097) (UniProt P51449); assay: ATG_RORg_TRANS: Attagene TRANS-FACTORIAL HepG2 Assay for human RAR-related Orphan Receptor gamma (RORg) (AID 2283011)
# Sequence of human RAR-related Orphan Receptor gamma (RORg), RORC (gene 6097) (P51449 whole entry, looked up, the tested form may be a part): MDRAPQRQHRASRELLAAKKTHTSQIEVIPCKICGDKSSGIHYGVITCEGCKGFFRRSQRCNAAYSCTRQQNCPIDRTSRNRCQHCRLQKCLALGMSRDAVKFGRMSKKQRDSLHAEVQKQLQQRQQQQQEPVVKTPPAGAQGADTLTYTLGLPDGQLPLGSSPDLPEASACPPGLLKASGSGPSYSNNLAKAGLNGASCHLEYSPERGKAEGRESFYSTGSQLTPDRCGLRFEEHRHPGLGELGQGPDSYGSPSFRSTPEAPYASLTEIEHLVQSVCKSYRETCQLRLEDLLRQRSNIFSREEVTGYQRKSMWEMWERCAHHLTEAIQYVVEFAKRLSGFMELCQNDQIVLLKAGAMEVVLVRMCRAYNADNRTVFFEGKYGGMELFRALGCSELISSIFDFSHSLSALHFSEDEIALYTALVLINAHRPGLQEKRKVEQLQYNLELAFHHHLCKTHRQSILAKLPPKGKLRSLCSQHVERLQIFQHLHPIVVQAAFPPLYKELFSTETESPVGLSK
# Procedure, shortened: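 Reporter transcripts from a transfected RORg-GAL4 chimera in HepG2 cells were quantified 24 h after dosing by RT-PCR, 6-FAM labelling, HpaI digestion and capillary electrophoresis; increases over DMSO baseline were fitted.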
# [8] = target: human Thyroid Receptor alpha (THRa1), THRA (gene 7067) (UniProt P10827); assay: ATG_THRa1_TRANS: Attagene TRANS-FACTORIAL HepG2 Assay for human Thyroid Receptor alpha (THRa1) (AID 2283014)
# Procedure, shortened: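 Transcripts from GAL4-UAS-driven reporters, measured after 24 h compound exposure by RT-PCR plus capillary electrophoresis of 6-FAM-labeled fragments, were fitted for gain of signal relative to DMSO. Cells: transiently transfected HepG2 expressing NR-Gal4 chimeras.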
# [9] = target: human Vitamin D Receptor (VDR), VDR (gene 7421) (UniProt P11473); assay: ATG_VDR_TRANS: Attagene TRANS-FACTORIAL HepG2 Assay for human Vitamin D Receptor (VDR) (AID 2283022)
# Sequence of human Vitamin D Receptor (VDR), VDR (gene 7421) (P11473 whole entry, looked up, the tested form may be a part): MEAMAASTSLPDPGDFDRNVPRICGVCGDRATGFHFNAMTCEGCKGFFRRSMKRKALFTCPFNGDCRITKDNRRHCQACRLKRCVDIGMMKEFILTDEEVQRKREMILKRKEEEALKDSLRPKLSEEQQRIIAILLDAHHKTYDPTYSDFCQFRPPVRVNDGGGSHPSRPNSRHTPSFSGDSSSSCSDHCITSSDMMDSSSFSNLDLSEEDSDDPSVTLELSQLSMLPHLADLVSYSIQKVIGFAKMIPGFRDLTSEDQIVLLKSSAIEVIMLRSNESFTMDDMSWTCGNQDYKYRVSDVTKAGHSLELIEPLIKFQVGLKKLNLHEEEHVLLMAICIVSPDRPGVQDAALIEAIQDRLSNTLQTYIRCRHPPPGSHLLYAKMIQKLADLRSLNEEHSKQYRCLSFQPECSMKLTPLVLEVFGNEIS
# Procedure, shortened: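 Transactivation by an exogenous VDR-Gal4 chimera in transiently transfected HepG2 cells was measured as reporter transcript level 24 hours after chemical treatment. RT-PCR products were analysed by capillary electrophoresis and fitted in the positive direction relative to DMSO.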
# [10] = ACEA_ER_AUC_viability: ACEA Biosciences xCELLigence Real-Time Cell Analysis on Estrogen Receptor Agonism for Viability (AID 2283782);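 also: continuous compound exposure with impedance area under curve over 80 h; hit means loss of impedance signal meaning reduced cell growth or viability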
# Procedure, shortened: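 T-47D human breast cells in phenol red-free RPMI1640 with 10% charcoal-stripped FBS were dosed with an 8-point 1:4 dilution series from 100 uM top final concentration, in duplicate. Impedance-based growth was followed for 80 h; AUC analysed versus DMSO.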
# [11] = ATG_GAL4_TRANS: Attagene TRANS-FACTORIAL HepG2 Assay for GAL4 (Internal Marker) (AID 2282976); settings: HepG2 Attagene TRANS GAL4 internal marker reporter
# Procedure, shortened: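 In transfected human HepG2 liver cells dosed 24 h, GAL4 reporter mRNA serves as a baseline marker. Detection by RT-PCR with fluorescent capillary electrophoresis, activity fitted upward relative to DMSO.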
# [12] = TOX21_p53_BLA_p2_viability: Viability Assessment in the Tox21 HCT-116 p53 Agonism Beta-lactamase Assay, Phase 2 (AID 2283591);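 also: compound exposure lasted 16 h at 37 °C; actives lower the ATP signal meaning cytotoxicity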
# Procedure, shortened: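 HCT-116 p53-bla cells (4000/well) rested 5 h at 37C, then received compounds in DMSO (217-fold dilution) for 16 h at 37C, 5% CO2. After the CCF4 read, CellTiter-Glo was added; ATP luminescence was read after 30 min at room temperature.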
# [13] = TOX21_p53_BLA_p4_viability: Viability Assessment in the Tox21 HCT-116 p53 Agonism Beta-lactamase Assay, Phase 4 (AID 2283597);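 also: hits lower the luminescence signal meaning cytotoxicity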
# Procedure, shortened: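 Following a 16 h exposure at 37C, the treated HCT116 wells were first read for the FRET ratio. They were then lysed with CellTiter-Glo, and ATP luminescence was recorded after 30 min at room temperature.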
# [14] = TOX21_p53_BLA_p5_viability: Viability Assessment in the Tox21 HCT-116 p53 Agonism Beta-lactamase Assay, Phase 5 (AID 2283600)
# Procedure, shortened: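 After the 460/530 nm beta-lactamase measurement, the wells received an ATP-detection luciferase reagent; signal was read 30 min later at RT. Compound treatment lasted 16 h on cells pre-incubated 5 h post-seeding.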
# [15] = ATG_M_19_TRANS: Attagene TRANS-FACTORIAL HepG2 Assay for M19 Transcription Factor (Internal Marker) (AID 2282974); settings: HepG2 Attagene TRANS-FACTORIAL M19 internal marker reporter
# Procedure, shortened: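 Fluorescence of 6-FAM-labelled reporter cDNA fragments, separated by capillary electrophoresis, served as the readout. These derived from HepG2 cells carrying transfected GAL4-UAS reporter units after 24 h dosing, with DMSO as negative control.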
# [16] = target: Cellular tumor antigen p53 (Homo sapiens) (UniProt P04637); assay: TOX21_p53_BLA_p2_ratio: Tox21 HCT-116 p53 Agonism Beta-lactamase Assay, Ratio, Phase 2 (AID 2283592)
# Sequence of Cellular tumor antigen p53 (Homo sapiens) (P04637 whole entry, looked up): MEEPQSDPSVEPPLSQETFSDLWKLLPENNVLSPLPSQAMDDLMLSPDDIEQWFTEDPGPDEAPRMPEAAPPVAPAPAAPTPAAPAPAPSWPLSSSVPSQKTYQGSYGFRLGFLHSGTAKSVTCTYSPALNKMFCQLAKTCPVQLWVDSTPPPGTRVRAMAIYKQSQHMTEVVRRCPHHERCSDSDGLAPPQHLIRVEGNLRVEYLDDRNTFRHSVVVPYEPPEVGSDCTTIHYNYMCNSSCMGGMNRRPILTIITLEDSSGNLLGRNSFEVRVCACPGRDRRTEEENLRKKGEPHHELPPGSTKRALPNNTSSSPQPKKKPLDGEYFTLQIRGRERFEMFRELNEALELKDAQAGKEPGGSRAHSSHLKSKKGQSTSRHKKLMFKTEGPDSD
# Procedure, shortened: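 Gain-of-signal p53 agonism was scored from the beta-lactamase FRET ratio (460/530 nm, 405 nm excitation) in HCT116 cells treated 16 h at 37C, 5% CO2, with DMSO serving as negative control and baseline.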
# [17] = target: Nuclear receptor subfamily 1 group I member 3 (Homo sapiens) (UniProt Q14994); assay: ATG_CAR_TRANS: Attagene TRANS-FACTORIAL HepG2 Assay for human Constitutive Androstane Receptor (CAR) (AID 2282969); settings: HepG2 Attagene TRANS-FACTORIAL CAR reporter;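 also: activators raise reporter mRNA above DMSO so AC50 marks induction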
# Sequence of Nuclear receptor subfamily 1 group I member 3 (Homo sapiens) (Q14994 whole entry, looked up, the tested form may be a part): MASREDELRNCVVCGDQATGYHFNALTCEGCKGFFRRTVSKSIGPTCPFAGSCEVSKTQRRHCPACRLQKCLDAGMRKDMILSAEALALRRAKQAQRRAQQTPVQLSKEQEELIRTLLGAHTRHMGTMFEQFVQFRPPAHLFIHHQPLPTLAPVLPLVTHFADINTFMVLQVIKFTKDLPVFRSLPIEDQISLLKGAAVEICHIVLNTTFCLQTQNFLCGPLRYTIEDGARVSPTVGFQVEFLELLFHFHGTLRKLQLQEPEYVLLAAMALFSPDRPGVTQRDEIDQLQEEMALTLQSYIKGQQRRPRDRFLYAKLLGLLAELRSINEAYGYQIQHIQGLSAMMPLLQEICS
# Procedure, shortened: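 HepG2 cells transiently transfected with multiplexed GAL4-UAS reporter units expressing chimeric NR-Gal4 proteins; compound exposure 24 h. Reporter mRNA measured by RT-PCR, 6-FAM labelling, HpaI digestion and capillary electrophoresis; gain-of-signal fitted against DMSO baseline.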
# [18] = TOX21_p53_BLA_p3_viability: Viability Assessment in the Tox21 HCT-116 p53 Agonism Beta-lactamase Assay, Phase 3 (AID 2283593);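 also: cells exposed to compound for 16 h before reading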
# Procedure, shortened: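 HCT-116 cells (4000/well) rested 5 h at 37C, then got DMSO compounds by pin tool (217-fold dilution) for 16 h at 37C, 5% CO2. After the bla read, CellTiter-Glo was added and luminescence read at 30 min, room temperature.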
# [19] = target: Peroxisome proliferator-activated receptor gamma (Homo sapiens) (UniProt P37231); assay: OT_PPARg_PPARgSRC1_0480: Odyssey Thera (OT) 8-hour Protein-Complementation Assay for Peroxisome Proliferator-activated Receptor Gamma / SRC-1 Co-activator (AID 2283387);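 also: nuclear to cytoplasmic split Venus YFP fluorescence ratio reporting PPARg SRC-1 interaction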
# Sequence of Peroxisome proliferator-activated receptor gamma (Homo sapiens) (P37231 whole entry, looked up, the tested form may be a part): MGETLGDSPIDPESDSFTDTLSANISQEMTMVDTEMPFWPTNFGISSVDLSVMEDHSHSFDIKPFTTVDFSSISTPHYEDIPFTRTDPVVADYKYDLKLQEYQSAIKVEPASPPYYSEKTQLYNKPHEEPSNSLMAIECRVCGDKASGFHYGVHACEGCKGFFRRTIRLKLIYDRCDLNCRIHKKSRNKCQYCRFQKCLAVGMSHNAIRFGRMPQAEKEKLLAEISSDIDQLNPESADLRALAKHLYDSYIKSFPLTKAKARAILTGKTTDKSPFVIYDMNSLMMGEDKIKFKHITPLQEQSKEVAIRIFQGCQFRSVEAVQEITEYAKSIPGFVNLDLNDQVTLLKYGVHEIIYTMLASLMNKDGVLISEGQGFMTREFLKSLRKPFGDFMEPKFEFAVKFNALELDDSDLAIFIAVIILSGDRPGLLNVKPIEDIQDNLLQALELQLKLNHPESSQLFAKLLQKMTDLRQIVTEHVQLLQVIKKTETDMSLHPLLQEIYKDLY
# Procedure, shortened: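 Split-YFP (IFP1/IFP2) PPARg/SRC-1 reporter, HEK293T, 37 °C, 5% CO2; 8 h compound; formaldehyde fix + Draq5; high-content imaging, N/C ratio, ≥350 cells/image, positive direction vs DMSO.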
# [20] = target: Peroxisome proliferator-activated receptor gamma (Homo sapiens) (UniProt P37231); assay: OT_PPARg_PPARgSRC1_1440: Odyssey Thera (OT) 24-hour Protein-Complementation Assay for Peroxisome Proliferator-activated Receptor Gamma/ SRC-1 Co-activator (AID 2283388);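 also: nuclear to cytoplasmic ratio of reconstituted Venus YFP fluorescence in fixed imaged cells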
# Procedure, shortened: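 Readout is the 488 nm N/C fluorescence ratio from fixed, Draq5-stained HEK293T cells after 24 h compound exposure. Cells carried transiently transfected PPARg and SRC-1 fused to Venus fragments, transfected 48 h before treatment.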
smiles,measurement,setting,value
C[C@]12CC[C@H](O)C[C@H]1CC[C@@H]1[C@@H]2C[C@@H](O)[C@]2(C)[C@@H](C3=CC(=O)OC3)CC[C@]12O,outcome,[1],inactive
same,outcome,[2],inactive
same,outcome,[3],inactive
same,outcome,[4],inactive
same,AC50,[5],1.78 µM (active)
same,outcome,[6],inactive
same,outcome,[7],inactive
same,outcome,[8],inactive
same,outcome,[9],inactive
same,AC50,[10],1.75 µM (active)
C[N+](=O)[O-],outcome,[11],inactive
same,outcome,[2],inactive
same,outcome,[3],inactive
same,outcome,[5],inactive
same,outcome,[6],inactive
same,outcome,[8],inactive
same,outcome,[12],inactive
same,outcome,[13],inactive
same,outcome,[14],inactive
O=S(=O)(c1ccccc1)c1ccccc1,outcome,[1],inactive
same,outcome,[15],inactive
same,outcome,[11],inactive
same,outcome,[2],inactive
same,outcome,[3],inactive
same,outcome,[8],inactive
same,outcome,[9],inactive
same,outcome,[12],inactive
same,outcome,[16],inactive
same,outcome,[13],inactive
same,outcome,[14],inactive
same,outcome,[10],inactive
C=CC(=O)OCCCCOC(=O)C=C,AC50,[1],65.8 µM (active)
same,outcome,[3],inactive
same,outcome,[4],inactive
same,outcome,[5],inactive
same,outcome,[6],inactive
same,outcome,[9],inactive
same,AC50,[12],69.5 µM (active)
same,AC50,[16],49.6 µM (active)
same,AC50,[10],24.2 µM (active)
CC(C)CCCCCCCOP(=O)(Oc1ccccc1)Oc1ccccc1,outcome,[1],inactive
same,outcome,[17],inactive
same,outcome,[11],inactive
same,outcome,[3],inactive
same,AC50,[4],26.6 µM (active)
same,outcome,[6],inactive
same,outcome,[9],inactive
same,outcome,[12],inactive
same,outcome,[18],inactive
same,outcome,[13],inactive
same,outcome,[14],inactive
same,outcome,[10],inactive
CCC(Br)(CC)C(=O)NC(N)=O,outcome,[1],inactive
same,outcome,[2],inactive
same,outcome,[7],inactive
same,outcome,[8],inactive
same,outcome,[9],inactive
same,outcome,[12],inactive
same,outcome,[16],inactive
same,outcome,[10],inactive
Cl/C=C\CCl,outcome,[15],inactive
same,outcome,[11],inactive
same,outcome,[5],inactive
same,outcome,[6],inactive
same,outcome,[7],inactive
same,outcome,[8],inactive
same,outcome,[9],inactive
same,outcome,[10],inactive
O=C(O)C(Br)Br,outcome,[1],inactive
same,outcome,[15],inactive
same,outcome,[11],inactive
same,outcome,[7],inactive
same,outcome,[12],inactive
same,outcome,[16],inactive
same,outcome,[18],inactive
same,outcome,[13],inactive
same,outcome,[14],inactive
same,outcome,[10],inactive
C=C(Cl)CCl,outcome,[15],inactive
same,outcome,[11],inactive
same,outcome,[2],inactive
same,outcome,[3],inactive
same,outcome,[5],inactive
same,outcome,[7],inactive
same,outcome,[8],inactive
same,outcome,[9],inactive
same,outcome,[16],inactive
same,outcome,[13],inactive
same,outcome,[14],inactive
CC(=O)C=Cc1ccccc1,outcome,[17],inactive
same,outcome,[15],inactive
same,outcome,[11],inactive
same,outcome,[2],inactive
same,outcome,[3],inactive
same,outcome,[4],inactive
same,AC50,[5],100 µM (active)
same,outcome,[6],inactive
same,outcome,[7],inactive
same,outcome,[9],inactive
same,outcome,[19],inactive
same,outcome,[20],inactive
same,outcome,[10],inactive
CN(C)C(=O)C(c1ccccc1)c1ccccc1,outcome,[17],inactive
same,outcome,[15],inactive
same,outcome,[11],inactive
same,outcome,[2],inactive
same,outcome,[4],inactive
same,outcome,[5],inactive
same,outcome,[6],inactive
same,outcome,[7],inactive
same,outcome,[9],inactive
same,outcome,[19],inactive
same,outcome,[20],inactive
same,outcome,[12],inactive
same,outcome,[16],inactive
same,outcome,[18],inactive
same,outcome,[13],inactive
same,outcome,[14],inactive
